In the supplement of paper PMC10849652:
The full data set covers some 8,800 targets. This sample favours those with a hit. About 0.5% of all pairs of compound and target were hits.

Columns and labels:
Test in all cases: log2 fold change, soluble protein after heating vs DMSO (PISA); higher = thermal stabilisation; K562 lysate, 10 uM; active = over 0.2 and 3.5 SD of the protein, either way, in both replicates (recomputed)
[1] = compound: C1=CC=C(C=C1)[C@H](COC2=CC3=C(C=C2)NC(=O)N3)NC(=O)C4=CC=CN(C4=O)CC5=CC(=C(C=C5)F)F
Summary of the method: (§1)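 Log-two fold change in thermal stability relative to solvent controls is reported from duplicates. For each sample, crude K562 extract from dounce-homogenised pellets in PBS pH 7.4 with 1 mM MgCl2, at 1 mg/mL protein, was treated with 10 μM compound for 30 min. Aliquots heated for 3 min across 48°C-58°C were pooled, brought to 0.5% NP-40 at 4°C and cleared at 21,000xg for 90 min. The supernatant was quantified by TMTpro 16plex LC-MS/MS with channel sums equalised.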

[2] = compound: CC1=C(SC2=C1C(=N[C@H](C3=NN=C(N32)C)CC(=O)N)C4=CC=C(C=C4)Cl)C
Summary of the method: as §1

[3] = compound: CC1=C2C(=CC=C1)N=C(N(C2=O)C3=CC=CC=C3C)CN4C=NC5=C(N=CN=C54)N
Summary of the method: as §1

[4] = compound: c1ccc([C@@H]2C[C@H]2NC2CCNCC2)cc1
Summary of the method: as §1

[5] = compound: Cc1sc2c(c1C)C(c1ccc(Cl)cc1)=N[C@@H](CC(=O)OC(C)(C)C)c1nnc(C)n1-2
Summary of the method: as §1

Measured: log2 fold change

TFAP4 (UniProt Q01664)
Chain of UniProt Q01664 (Q01664 whole entry, looked up): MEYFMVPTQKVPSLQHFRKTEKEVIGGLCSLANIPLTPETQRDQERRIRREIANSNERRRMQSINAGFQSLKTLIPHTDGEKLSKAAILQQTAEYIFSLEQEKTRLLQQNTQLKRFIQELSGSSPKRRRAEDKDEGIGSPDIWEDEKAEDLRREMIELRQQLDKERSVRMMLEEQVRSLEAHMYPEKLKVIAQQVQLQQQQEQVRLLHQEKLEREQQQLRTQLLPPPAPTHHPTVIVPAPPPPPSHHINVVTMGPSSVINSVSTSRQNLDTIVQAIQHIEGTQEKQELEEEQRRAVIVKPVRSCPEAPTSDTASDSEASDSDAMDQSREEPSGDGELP
inactive: [1] 0.018 | [2] -0.069 | [3] 0.012 | [4] 0.081

TLE3 isoform 4 (UniProt Q04726)
Chain of UniProt Q04726 (Q04726 whole entry, looked up): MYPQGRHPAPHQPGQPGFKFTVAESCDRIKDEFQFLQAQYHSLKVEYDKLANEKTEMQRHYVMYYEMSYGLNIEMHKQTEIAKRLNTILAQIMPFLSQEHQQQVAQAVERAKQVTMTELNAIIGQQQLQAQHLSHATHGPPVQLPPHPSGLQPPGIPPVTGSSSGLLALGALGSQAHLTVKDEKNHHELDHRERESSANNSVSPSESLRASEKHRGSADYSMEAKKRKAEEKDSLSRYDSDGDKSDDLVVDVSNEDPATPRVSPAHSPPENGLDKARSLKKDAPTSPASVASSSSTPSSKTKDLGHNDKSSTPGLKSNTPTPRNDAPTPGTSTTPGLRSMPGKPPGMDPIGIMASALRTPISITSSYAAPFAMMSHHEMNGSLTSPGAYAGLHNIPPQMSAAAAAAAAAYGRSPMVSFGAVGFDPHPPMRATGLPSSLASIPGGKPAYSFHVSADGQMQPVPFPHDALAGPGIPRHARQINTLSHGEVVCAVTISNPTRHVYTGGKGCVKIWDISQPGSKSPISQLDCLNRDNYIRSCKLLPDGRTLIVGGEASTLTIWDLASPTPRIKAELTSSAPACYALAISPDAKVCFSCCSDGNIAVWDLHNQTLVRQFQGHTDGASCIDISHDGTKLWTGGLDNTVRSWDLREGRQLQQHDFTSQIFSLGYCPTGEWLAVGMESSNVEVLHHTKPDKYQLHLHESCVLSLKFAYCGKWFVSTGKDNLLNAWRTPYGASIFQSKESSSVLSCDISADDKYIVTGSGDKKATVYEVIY
inactive: [1] 0.01 | [2] -0.033 | [3] 0.024 | [5] 0.025 | [4] 0.007

TCP11L1 (UniProt Q9NUJ3)
Chain of UniProt Q9NUJ3 (Q9NUJ3 whole entry, looked up): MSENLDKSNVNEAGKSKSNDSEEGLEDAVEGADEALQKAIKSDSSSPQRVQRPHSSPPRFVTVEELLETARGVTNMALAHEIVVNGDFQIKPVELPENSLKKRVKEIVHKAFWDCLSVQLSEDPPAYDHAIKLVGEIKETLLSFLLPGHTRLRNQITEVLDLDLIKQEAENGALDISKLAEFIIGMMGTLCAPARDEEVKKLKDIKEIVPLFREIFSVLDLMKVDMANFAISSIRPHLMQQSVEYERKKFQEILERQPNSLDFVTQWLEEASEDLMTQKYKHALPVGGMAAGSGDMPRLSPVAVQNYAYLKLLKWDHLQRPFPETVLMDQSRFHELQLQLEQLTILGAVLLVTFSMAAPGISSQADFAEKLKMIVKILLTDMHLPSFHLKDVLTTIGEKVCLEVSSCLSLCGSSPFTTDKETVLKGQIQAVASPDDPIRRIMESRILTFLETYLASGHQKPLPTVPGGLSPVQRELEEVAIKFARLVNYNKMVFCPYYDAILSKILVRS
inactive: [1] -0.023 | [2] -0.031 | [3] -0.02 | [5] -0.021 | [4] -0.095

TUBE1 (UniProt Q9UJT0)
inactive: [1] -0.019 | [2] 0.003 | [3] 0.019 | [5] -0.064 | [4] 0.107

TMEM177 (UniProt Q53S58)
Chain of UniProt Q53S58 (Q53S58 whole entry, looked up): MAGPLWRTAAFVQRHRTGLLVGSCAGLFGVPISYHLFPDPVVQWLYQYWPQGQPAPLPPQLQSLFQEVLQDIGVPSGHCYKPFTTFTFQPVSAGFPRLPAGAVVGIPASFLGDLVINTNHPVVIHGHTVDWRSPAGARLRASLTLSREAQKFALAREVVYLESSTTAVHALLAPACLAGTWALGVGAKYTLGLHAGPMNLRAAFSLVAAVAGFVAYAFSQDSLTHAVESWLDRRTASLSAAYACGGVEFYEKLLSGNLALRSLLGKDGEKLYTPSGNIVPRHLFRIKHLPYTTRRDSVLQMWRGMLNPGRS
inactive: [1] 0.002 | [2] -0.009 | [3] 0.015 | [4] 0.068

TRA2A (UniProt Q13595)
Chain of UniProt Q13595 (Q13595 whole entry, looked up): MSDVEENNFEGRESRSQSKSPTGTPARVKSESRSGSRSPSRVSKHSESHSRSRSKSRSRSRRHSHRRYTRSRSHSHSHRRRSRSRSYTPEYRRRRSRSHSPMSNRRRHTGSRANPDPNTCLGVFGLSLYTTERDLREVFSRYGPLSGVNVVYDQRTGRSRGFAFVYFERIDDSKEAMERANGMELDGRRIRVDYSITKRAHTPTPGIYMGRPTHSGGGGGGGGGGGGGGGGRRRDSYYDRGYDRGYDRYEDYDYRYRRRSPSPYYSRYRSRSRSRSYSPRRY
inactive: [1] -0.076 | [2] 0.065 | [3] 0.034 | [5] -0.054 | [4] 0.004

TSFM (UniProt P43897)
Chain of UniProt P43897 (P43897 whole entry, looked up): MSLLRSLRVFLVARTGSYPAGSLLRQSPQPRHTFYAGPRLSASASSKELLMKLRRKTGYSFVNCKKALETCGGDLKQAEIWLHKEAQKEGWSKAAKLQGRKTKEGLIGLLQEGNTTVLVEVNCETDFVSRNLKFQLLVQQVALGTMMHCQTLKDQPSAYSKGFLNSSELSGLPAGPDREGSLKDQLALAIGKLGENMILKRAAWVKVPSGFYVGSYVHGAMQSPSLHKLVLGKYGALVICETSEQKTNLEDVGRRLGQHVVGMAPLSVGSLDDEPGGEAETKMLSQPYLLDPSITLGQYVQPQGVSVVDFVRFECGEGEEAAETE
inactive: [1] 0.006 | [2] 0.007 | [3] 0.027 | [5] 0.066 | [4] -0.092

TXNRD2 (UniProt Q9NNW7)
Chain of UniProt Q9NNW7 (Q9NNW7 whole entry, looked up): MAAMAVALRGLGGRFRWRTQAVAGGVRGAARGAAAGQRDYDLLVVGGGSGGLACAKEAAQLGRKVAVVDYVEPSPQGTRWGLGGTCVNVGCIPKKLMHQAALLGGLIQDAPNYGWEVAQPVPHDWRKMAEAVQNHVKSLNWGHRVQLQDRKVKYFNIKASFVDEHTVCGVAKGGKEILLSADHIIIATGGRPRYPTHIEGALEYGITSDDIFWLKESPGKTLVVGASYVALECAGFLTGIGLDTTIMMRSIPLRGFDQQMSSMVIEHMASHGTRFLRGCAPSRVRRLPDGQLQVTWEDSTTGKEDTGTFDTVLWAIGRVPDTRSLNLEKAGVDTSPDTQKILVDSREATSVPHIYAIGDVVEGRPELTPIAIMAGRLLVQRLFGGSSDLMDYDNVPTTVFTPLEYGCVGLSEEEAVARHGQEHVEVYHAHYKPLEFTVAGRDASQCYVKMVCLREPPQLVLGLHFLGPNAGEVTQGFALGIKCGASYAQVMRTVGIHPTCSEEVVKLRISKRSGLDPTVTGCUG
inactive: [1] 0.023 | [2] -0.015 | [3] -0.048 | [5] -0.042 | [4] 0.006

TUT4 (UniProt Q5TAX3)
Chain of UniProt Q5TAX3 (Q5TAX3 whole entry, looked up): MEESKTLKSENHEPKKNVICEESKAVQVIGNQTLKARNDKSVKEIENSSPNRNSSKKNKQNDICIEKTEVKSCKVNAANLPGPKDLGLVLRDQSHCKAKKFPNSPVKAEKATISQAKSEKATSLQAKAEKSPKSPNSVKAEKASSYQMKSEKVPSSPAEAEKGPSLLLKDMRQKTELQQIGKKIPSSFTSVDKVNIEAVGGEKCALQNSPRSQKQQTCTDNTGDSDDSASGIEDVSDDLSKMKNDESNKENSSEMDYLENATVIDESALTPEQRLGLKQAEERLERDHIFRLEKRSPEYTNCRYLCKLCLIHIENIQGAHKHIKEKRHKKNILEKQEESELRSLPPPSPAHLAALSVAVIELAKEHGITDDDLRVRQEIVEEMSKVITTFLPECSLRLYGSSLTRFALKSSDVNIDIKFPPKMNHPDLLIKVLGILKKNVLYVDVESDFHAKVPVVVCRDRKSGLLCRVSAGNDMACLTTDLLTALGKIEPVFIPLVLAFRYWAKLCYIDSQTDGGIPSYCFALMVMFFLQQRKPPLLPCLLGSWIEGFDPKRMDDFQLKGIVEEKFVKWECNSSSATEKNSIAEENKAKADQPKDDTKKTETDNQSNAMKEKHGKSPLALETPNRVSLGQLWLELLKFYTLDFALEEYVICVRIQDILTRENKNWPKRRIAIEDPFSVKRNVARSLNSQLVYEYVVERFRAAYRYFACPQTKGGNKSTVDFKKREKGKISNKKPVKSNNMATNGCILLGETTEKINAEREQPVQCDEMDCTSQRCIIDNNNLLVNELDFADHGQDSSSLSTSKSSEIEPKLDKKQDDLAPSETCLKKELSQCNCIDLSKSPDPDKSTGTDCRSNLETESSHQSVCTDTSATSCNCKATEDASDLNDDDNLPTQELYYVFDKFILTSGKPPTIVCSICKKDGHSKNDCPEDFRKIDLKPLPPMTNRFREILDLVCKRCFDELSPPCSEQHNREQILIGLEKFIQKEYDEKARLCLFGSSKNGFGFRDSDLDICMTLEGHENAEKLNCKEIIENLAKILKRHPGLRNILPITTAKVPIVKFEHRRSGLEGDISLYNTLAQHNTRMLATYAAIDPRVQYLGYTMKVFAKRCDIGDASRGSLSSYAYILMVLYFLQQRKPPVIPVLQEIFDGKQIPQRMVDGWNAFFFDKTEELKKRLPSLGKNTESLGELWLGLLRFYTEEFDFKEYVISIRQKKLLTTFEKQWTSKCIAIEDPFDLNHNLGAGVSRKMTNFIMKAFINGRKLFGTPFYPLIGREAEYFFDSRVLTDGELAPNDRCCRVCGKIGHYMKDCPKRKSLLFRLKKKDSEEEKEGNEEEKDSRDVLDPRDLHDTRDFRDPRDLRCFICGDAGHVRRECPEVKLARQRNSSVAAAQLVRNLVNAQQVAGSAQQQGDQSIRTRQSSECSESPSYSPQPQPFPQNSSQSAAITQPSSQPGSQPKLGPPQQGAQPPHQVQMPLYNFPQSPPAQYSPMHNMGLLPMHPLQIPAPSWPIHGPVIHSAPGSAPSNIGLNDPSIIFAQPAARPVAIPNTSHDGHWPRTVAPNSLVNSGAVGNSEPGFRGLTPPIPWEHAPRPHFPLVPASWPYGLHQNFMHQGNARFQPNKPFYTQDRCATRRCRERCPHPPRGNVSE
inactive: [1] -0.032 | [2] -0.024 | [3] 0.035 | [5] 0.009 | [4] -0.021

TTC27 (UniProt Q6P3X3)
inactive: [1] -0.039 | [2] -0.021 | [3] 0.028 | [5] -0.019 | [4] 0.032
